Data from PubChem BioAssay (NCI).
About 83,000 compounds went through this panel and 20% of them were active in at least one assay; those are over-represented in the sample as a whole.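 Note: values are percent growth. 100 is the growth of untreated cells, values between 100 and 0 indicate rising inhibition; between -100 and 0 indicates cell death.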 Unmarked numbers belong to inactive results. Active and inactive are the calls of the source. Rule for the calls: active = growth percent below 10; inactive = the rest.

Tested on: COLO 205 colon
Assay: NCI-60 one-dose screen, 48 h (100 = growth as untreated, 0 = no growth, -100 = all killed)
Settings: 10 µM unless noted

Compound | growth
COc1cccc(Nc2nccc(Nc3ccc4[nH]ncc4c3)n2)c1 | -88.4% (active)
CCCCCc1nc2c(c3c1CCCC3)CCCC2 | 89.4%
Clc1cccc(Cl)c1/C=C/c1cc(/C=C/c2c(Cl)cccc2Cl)[nH]n1 | 17.7%
NC(=O)c1ccc[n+](Cc2ccc(Cl)cc2Cl)c1 | 111%
COc1cc(-c2nn(-c3ccccc3)cc2-c2ccnc(NCCNS(=O)(=O)c3ccc(Cl)cc3)n2)ccc1Cl | 17.2%
O=C(Nc1cccc(Oc2nnc(Cl)c3ccccc23)c1)Nc1ccc(Cl)c(C(F)(F)F)c1 | -69.3% (active)
CCN1C(=O)N(CC)C2Nn3c(s/c(=C\c4ccc(Cl)cc4Cl)c3=O)=NC21 (centres undefined) | -23% (active)
O=C(Cc1ccc(F)c(F)c1)Nc1cc(C2(C(F)(F)F)CC2)nn1Cc1ccccc1 | -86.7% (active)
COc1ccc(-c2nc(SC(C)C)nc(NNC(N)=S)c2C#N)cc1 | 99.9%
